# The supplement of paper PMC8728848
# The full list was thinned out, with the strongest signals kept by preference.
# Legend:
# Experiment in all cases: glycan array binding signal (z-score within array); higher = stronger binding
# Conditions in all cases: glycan notation: IUPAC condensed, linker removed
# [1] = molecular target: Fuc(a1-2)Gal(b1-3)GalNAc(b1-3)Gal
# Outline: (§1)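 Negative Z-scores can be read as non-binding. The Z-score is calculated within each array and then averaged across arrays of one protein sequence at different concentrations or buffers and across linkers. Arrays, 3228 in all, were curated from the Consortium for Functional Glycomics database and kept only where the protein sequence was available.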
# [2] = molecular target: Fuc(a1-2)Gal(b1-4)[Fuc(a1-3)]GlcNAc(b1-2)Man(a1-3)[Fuc(a1-2)Gal(b1-4)[Fuc(a1-3)]GlcNAc(b1-2)Man(a1-6)]Man(b1-4)GlcNAc(b1-4)GlcNAc
# Outline: as §1
# [3] = molecular target: Fuc(a1-3)[Gal3S(b1-4)]Glc6S
# Outline: as §1
# Gal(a1-3)Gal(b1-4)Glc = molecular target: Gal(a1-3)Gal(b1-4)Glc
# Outline: as §1
# Gal(a1-3)GalNAc = molecular target: Gal(a1-3)GalNAc
# Outline: as §1
# Gal(b1-3)GalNAc = molecular target: Gal(b1-3)GalNAc
# Outline: as §1
# [4] = molecular target: Gal(b1-3)[Fuc(a1-4)]GlcNAc(b1-2)Man(a1-3)[Gal(b1-3)[Fuc(a1-4)]GlcNAc(b1-2)Man(a1-6)]Man(b1-4)GlcNAc(b1-4)GlcNAc
# Outline: as §1
# [5] = molecular target: Gal(b1-4)GlcNAc(b1-3)Gal(b1-4)GlcNAc(b1-3)Gal(b1-4)GlcNAc
# Outline: as §1
# [6] = molecular target: Gal3S(b1-4)[Fuc(a1-3)]Glc
# Outline: as §1
# GalNAc(a1-3)GalNAc = molecular target: GalNAc(a1-3)GalNAc
# Outline: as §1
# GalNAc(b1-3)GalNAc = molecular target: GalNAc(b1-3)GalNAc
# Outline: as §1
# [7] = molecular target: GalNAc(b1-4)GlcNAc(b1-2)Man(a1-3)[GalNAc(b1-4)GlcNAc(b1-2)Man(a1-6)]Man(b1-4)GlcNAc(b1-4)GlcNAc
# Outline: as §1
# GlcA(b1-3)GlcNAc = molecular target: GlcA(b1-3)GlcNAc
# Outline: as §1
# [8] = molecular target: GlcNAc(a1-3)Gal(b1-4)GlcNAc
# Outline: as §1
# [9] = molecular target: GlcNAc(a1-4)Gal(b1-3)GlcNAc
# Outline: as §1
# [10] = molecular target: GlcNAc(b1-2)Gal(b1-3)GalNAc
# Outline: as §1
# [11] = molecular target: GlcNAc(b1-3)Gal(b1-3)GalNAc
# Outline: as §1
# [12] = molecular target: GlcNAc(b1-3)[GlcNAc(b1-4)][GlcNAc(b1-6)]GlcNAc
# Outline: as §1
# [13] = molecular target: Man(a1-2)Man(a1-3)[Man(a1-6)]Man(a1-6)[Man(a1-2)Man(a1-3)]Man(b1-4)GlcNAc(b1-4)GlcNAc
# Outline: as §1
# Neu5Ac(a2-3)Gal = molecular target: Neu5Ac(a2-3)Gal
# Outline: as §1
# [14] = molecular target: Neu5Ac(a2-3)Gal(b1-3)[Neu5Ac(a2-6)]GalNAc
# Outline: as §1
# [15] = molecular target: Neu5Ac(a2-3)Gal(b1-4)GlcNAc(b1-3)Gal(b1-4)[Fuc(a1-3)]GlcNAc
# Outline: as §1
# [16] = molecular target: Neu5Ac(a2-3)Gal(b1-4)[Fuc(a1-3)]GlcNAc(b1-6)[Gal(b1-3)]GalNAc
# Outline: as §1
# [17] = molecular target: Neu5Ac(a2-3)[GalNAc(b1-4)]Gal(b1-4)GlcNAc
# Outline: as §1
# [18] = molecular target: Neu5Ac(a2-8)Neu5Ac(a2-8)Neu5Ac(a2-3)[GalNAc(b1-4)]Gal(b1-4)Glc
# Outline: as §1
# Neu5Gc(a2-6)GalNAc = molecular target: Neu5Gc(a2-6)GalNAc
# Outline: as §1
binder,measurement,setting,value
"CTLX (Homo sapiens), Q6UXS0 (protein) SLCPLFWMEFKGHCYRFFPLNKTWAEADLYCSEFSVGRKSAKLASIHSWEENVFVYDLVNSCVPGIPADVWTGLHDHRQEGQFEWTDGSSYDYSYWDGSQPDDGVHADPEEEDCVQIWYRPTSALRSWNDNTCSRKFPFVCKIPSLTIH",glycan array binding signal (z-score),[1],0.292
same,glycan array binding signal (z-score),[2],3.01
same,glycan array binding signal (z-score),[3],5.87
same,glycan array binding signal (z-score),Gal(a1-3)Gal(b1-4)Glc,1.11
same,glycan array binding signal (z-score),Gal(a1-3)GalNAc,-1.04
same,glycan array binding signal (z-score),Gal(b1-3)GalNAc,0.235
same,glycan array binding signal (z-score),[4],4.2
same,glycan array binding signal (z-score),[5],-0.836
same,glycan array binding signal (z-score),[6],-0.137
same,glycan array binding signal (z-score),GalNAc(a1-3)GalNAc,-0.619
same,glycan array binding signal (z-score),GalNAc(b1-3)GalNAc,-0.421
same,glycan array binding signal (z-score),[7],0.305
same,glycan array binding signal (z-score),GlcA(b1-3)GlcNAc,0.103
same,glycan array binding signal (z-score),[8],-0.363
same,glycan array binding signal (z-score),[9],3.54
same,glycan array binding signal (z-score),[10],-0.988
same,glycan array binding signal (z-score),[11],4.33
same,glycan array binding signal (z-score),[12],-0.646
same,glycan array binding signal (z-score),[13],-0.346
same,glycan array binding signal (z-score),Neu5Ac(a2-3)Gal,-0.528
same,glycan array binding signal (z-score),[14],0.498
same,glycan array binding signal (z-score),[15],-0.47
same,glycan array binding signal (z-score),[16],4
same,glycan array binding signal (z-score),[17],-0.041
same,glycan array binding signal (z-score),[18],-1.09
same,glycan array binding signal (z-score),Neu5Gc(a2-6)GalNAc,-0.736
